The supplement of paper PMC10849652
The full data set covers some 8,800 targets. This sample favours those with a hit. About 0.5% of all pairs of compound and target were hits.

Columns and labels:
Experiment in all cases: log2 fold change, soluble protein after heating vs DMSO (PISA); higher = thermal stabilisation; K562 lysate, 10 uM; active = over 0.2 and 3.5 SD of the protein, either way, in both replicates (recomputed)
nilotinib = compound: Cc1cn(-c2cc(NC(=O)c3ccc(C)c(Nc4nccc(-c5cccnc5)n4)c3)cc(C(F)(F)F)c2)cn1 [nilotinib]
Summary of the method: (§1)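 Log-two fold change in thermal stability relative to solvent controls is reported from duplicates. For each sample, crude K562 extract from dounce-homogenised pellets in PBS pH 7.4 with 1 mM MgCl2, at 1 mg/mL protein, was treated with 10 μM compound for 30 min. Aliquots heated for 3 min across 48°C-58°C were pooled, brought to 0.5% NP-40 at 4°C and cleared at 21,000xg for 90 min. The supernatant was quantified by TMTpro 16plex LC-MS/MS with channel sums equalised.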

[1] = compound: Cc1nc(Nc2n[nH]c3c2CN(C(=O)N[C@H](CN(C)C)c2ccccc2)C3(C)C)c2sccc2n1
Summary of the method: as §1

dasatinib = compound: Cc1nc(Nc2ncc(C(=O)Nc3c(C)cccc3Cl)s2)cc(N2CCN(CCO)CC2)n1 [dasatinib]
Summary of the method: as §1

[2] = compound: Cc1ncc(-c2ccnc(Nc3ccc(S(C)(=O)=O)cc3)n2)n1C(C)C
Summary of the method: as §1

[3] = compound: Cn1cc(-c2ccc3c(c2)CCN3C(=O)Cc2cccc(C(F)(F)F)c2)c2c(N)ncnc21
Summary of the method: as §1

quisinostat = compound: Cn1cc(CNCC2CCN(c3ncc(C(=O)NO)cn3)CC2)c2ccccc21 [quisinostat]
Summary of the method: as §1

tipifarnib = compound: Cn1cncc1[C@@](N)(c1ccc(Cl)cc1)c1ccc2c(c1)c(-c1cccc(Cl)c1)cc(=O)n2C [tipifarnib]
Summary of the method: as §1

[4] = compound: NC(=O)Nc1cc(-c2cccc(F)c2)sc1C(=O)N[C@H]1CCCNC1
Summary of the method: as §1

[5] = compound: NC(=O)c1cnc(N[C@@H]2CCCC[C@@H]2N)nc1Nc1cccc(-n2nccn2)c1
Summary of the method: as §1

[6] = compound: NC1(c2ccc(-c3nc4ccn5c(=O)[nH]nc5c4cc3-c3ccccc3)cc2)CCC1
Summary of the method: as §1

Measured: log2 fold change

CTNND1 isoform 3 (UniProt O60716)
inactive: nilotinib -0.027 | [1] -0.02 | dasatinib 0.006 | [2] -0.017 | [3] 0.009 | quisinostat -0.065 | tipifarnib -0.06 | [4] 0.027 | [5] 0.065 | [6] -0.065

CLPTM1L (UniProt Q96KA5)
inactive: nilotinib 0.037 | [1] -0.005 | dasatinib 0.006 | [2] 0 | [3] -0.016 | quisinostat 0.011 | tipifarnib -0.026 | [4] 0.046 | [5] 0.016 | [6] -0.069

CTPS1 (UniProt P17812)
Chain of UniProt P17812 (P17812 whole entry, looked up): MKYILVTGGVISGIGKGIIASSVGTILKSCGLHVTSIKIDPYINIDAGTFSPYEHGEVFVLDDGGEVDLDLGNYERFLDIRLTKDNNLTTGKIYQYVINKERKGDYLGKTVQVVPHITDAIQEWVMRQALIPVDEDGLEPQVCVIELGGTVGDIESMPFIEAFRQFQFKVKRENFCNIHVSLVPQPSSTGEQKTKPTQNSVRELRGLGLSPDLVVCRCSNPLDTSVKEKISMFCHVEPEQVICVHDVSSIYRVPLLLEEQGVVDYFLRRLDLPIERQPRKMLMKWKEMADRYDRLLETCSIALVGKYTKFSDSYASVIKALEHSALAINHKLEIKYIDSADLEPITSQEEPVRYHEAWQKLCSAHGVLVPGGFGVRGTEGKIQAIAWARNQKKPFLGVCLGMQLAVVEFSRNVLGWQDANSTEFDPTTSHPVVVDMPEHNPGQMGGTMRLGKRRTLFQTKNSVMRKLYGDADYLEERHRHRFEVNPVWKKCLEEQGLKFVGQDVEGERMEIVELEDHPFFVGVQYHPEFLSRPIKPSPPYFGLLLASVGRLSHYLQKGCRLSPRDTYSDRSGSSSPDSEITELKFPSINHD
inactive: nilotinib 0.009 | [1] -0.005 | dasatinib -0.058 | [2] 0.011 | [3] 0.026 | quisinostat -0.019 | tipifarnib -0.015 | [4] 0.028 | [5] 0.002 | [6] -0.004

DNAJC5 (UniProt Q9H3Z4)
inactive: nilotinib -0.136 | [1] -0.043 | dasatinib -0.002 | [2] 0.008 | [3] -0.029 | quisinostat -0.05 | tipifarnib 0.043 | [4] -0.045 | [5] 0.062 | [6] 0.024

COG4 (UniProt Q9H9E3)
Chain of UniProt Q9H9E3 (Q9H9E3 whole entry, looked up): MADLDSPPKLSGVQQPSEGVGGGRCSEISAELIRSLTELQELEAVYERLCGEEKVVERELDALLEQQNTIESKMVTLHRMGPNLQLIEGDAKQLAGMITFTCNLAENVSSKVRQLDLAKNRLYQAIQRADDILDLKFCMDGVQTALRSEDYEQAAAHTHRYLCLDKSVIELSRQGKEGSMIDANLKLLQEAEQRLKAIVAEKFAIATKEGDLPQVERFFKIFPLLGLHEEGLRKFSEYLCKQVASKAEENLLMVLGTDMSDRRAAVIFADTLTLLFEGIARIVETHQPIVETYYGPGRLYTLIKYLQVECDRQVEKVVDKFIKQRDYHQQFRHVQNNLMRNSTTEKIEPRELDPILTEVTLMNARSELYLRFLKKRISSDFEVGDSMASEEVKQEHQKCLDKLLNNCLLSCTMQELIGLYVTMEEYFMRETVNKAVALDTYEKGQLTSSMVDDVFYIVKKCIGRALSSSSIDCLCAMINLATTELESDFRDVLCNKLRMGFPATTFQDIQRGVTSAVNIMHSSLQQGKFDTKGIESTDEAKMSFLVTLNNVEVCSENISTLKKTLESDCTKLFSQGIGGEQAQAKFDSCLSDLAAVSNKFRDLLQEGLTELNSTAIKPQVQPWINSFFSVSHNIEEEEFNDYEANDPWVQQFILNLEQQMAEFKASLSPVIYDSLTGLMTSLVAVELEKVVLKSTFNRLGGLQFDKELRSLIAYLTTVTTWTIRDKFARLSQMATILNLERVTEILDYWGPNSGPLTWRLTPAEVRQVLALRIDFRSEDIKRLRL
inactive: nilotinib -0.038 | [1] -0.01 | dasatinib -0.093 | [2] 0.008 | [3] 0.048 | quisinostat -0.047 | tipifarnib 0.006 | [4] 0.004 | [5] 0.001 | [6] 0.055

DPH5 isoform 5 (UniProt Q9H2P9)
Chain of UniProt Q9H2P9 (Q9H2P9 whole entry, looked up): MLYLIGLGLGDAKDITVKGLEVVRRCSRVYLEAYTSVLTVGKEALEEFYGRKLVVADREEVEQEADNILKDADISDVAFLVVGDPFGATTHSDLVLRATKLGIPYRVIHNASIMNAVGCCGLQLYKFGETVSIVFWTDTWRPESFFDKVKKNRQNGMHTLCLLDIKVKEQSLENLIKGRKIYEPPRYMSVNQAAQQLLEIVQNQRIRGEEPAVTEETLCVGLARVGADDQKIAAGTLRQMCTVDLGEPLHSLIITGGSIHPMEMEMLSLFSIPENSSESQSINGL
inactive: nilotinib -0.01 | [1] 0.289 | [2] 0.009 | [3] 0.062 | quisinostat 0.003 | tipifarnib 0.017 | [4] -0.048 | [5] -0.025
active: dasatinib 0.418 | [6] 0.377

CUX1 isoform 3 (UniProt P39880)
inactive: nilotinib -0.029 | [1] 0.026 | dasatinib -0.04 | [2] 0.012 | [3] 0.006 | quisinostat -0.02 | tipifarnib -0.057 | [4] 0.006 | [5] 0.03 | [6] -0.015

CYP51A1 (UniProt Q16850)
inactive: nilotinib 0.124 | [1] -0.026 | dasatinib 0.048 | [2] 0.034 | [3] 0.083 | quisinostat -0.021 | [4] -0.016 | [5] -0.009 | [6] -0.081
active: tipifarnib 0.664

CWC22 (UniProt Q9HCG8)
inactive: nilotinib 0.043 | [1] 0.017 | dasatinib -0.015 | [2] 0.002 | [3] 0.02 | quisinostat 0.015 | tipifarnib 0 | [4] 0.011 | [5] 0.023 | [6] -0.011

DHRS1 (UniProt Q96LJ7)
inactive: nilotinib -0.009 | [1] -0.043 | dasatinib 0.063 | [2] -0.064 | [3] -0.042 | quisinostat 0.012 | tipifarnib 0.055 | [4] -0.001 | [5] 0.033 | [6] -0.026

CYP24A1 (UniProt Q07973)
inactive: nilotinib 0.036 | [1] -0.029 | dasatinib -0.049 | [2] 0.015 | [3] 0.008 | quisinostat -0.33 | tipifarnib -0.018 | [4] 0.04 | [5] 0.068 | [6] -0.161

CLASP2 isoform 3 (UniProt O75122)
inactive: nilotinib 0.013 | [1] -0.004 | dasatinib -0.024 | [2] 0.02 | [3] 0.021 | quisinostat -0.042 | tipifarnib -0.063 | [4] -0.07 | [5] -0.007 | [6] 0.032

DAZAP1 (UniProt Q96EP5)
inactive: nilotinib -0.066 | [1] 0.04 | dasatinib 0.015 | [2] 0.044 | [3] -0.016 | quisinostat 0.118 | tipifarnib -0.039 | [4] 0.005 | [5] 0.01 | [6] -0.008

DCTN1 isoform 4 (UniProt Q14203)
inactive: nilotinib 0.304 | [1] -0.331 | dasatinib -0.163 | [2] -0.288 | [3] -0.051 | quisinostat -0.064 | tipifarnib -0.064 | [4] 0.074 | [5] 0.139 | [6] 0.169

CSNK2A1 (UniProt P68400)
inactive: nilotinib -0.022 | [1] 0.061 | dasatinib 0 | [2] 0.058 | [3] -0.029 | quisinostat 0.049 | tipifarnib -0.013 | [4] 0.019 | [5] 0.003 | [6] -0.068

CSNK1D (UniProt P48730)
active: [2] -0.551
inactive: nilotinib 0.199 | [1] -0.384 | dasatinib 0.028 | [3] -0.059 | quisinostat -0.049 | tipifarnib -0.139 | [4] 0.021 | [5] 0.072

CSNK2B (UniProt P67870)
Chain of UniProt P67870 (P67870 whole entry, looked up): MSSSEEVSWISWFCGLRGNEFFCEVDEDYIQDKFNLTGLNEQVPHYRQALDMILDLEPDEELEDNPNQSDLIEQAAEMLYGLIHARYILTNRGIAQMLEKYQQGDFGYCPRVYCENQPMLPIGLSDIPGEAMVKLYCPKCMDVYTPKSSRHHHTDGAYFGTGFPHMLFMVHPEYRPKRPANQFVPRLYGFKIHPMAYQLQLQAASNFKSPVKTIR
inactive: nilotinib 0.086 | [1] -0.029 | dasatinib -0.014 | [2] 0.034 | [3] -0.006 | quisinostat -0.005 | tipifarnib -0.058 | [4] 0.028 | [5] 0.042 | [6] -0.049

CNDP2 (UniProt Q96KP4)
inactive: nilotinib 0.039 | [1] -0.023 | dasatinib 0.017 | [2] 0.051 | [3] -0.05 | quisinostat -0.074 | tipifarnib -0.008 | [4] 0.004 | [5] 0.013 | [6] -0.003

DOCK8 (UniProt Q8NF50)
Chain of UniProt Q8NF50 (Q8NF50 whole entry, looked up): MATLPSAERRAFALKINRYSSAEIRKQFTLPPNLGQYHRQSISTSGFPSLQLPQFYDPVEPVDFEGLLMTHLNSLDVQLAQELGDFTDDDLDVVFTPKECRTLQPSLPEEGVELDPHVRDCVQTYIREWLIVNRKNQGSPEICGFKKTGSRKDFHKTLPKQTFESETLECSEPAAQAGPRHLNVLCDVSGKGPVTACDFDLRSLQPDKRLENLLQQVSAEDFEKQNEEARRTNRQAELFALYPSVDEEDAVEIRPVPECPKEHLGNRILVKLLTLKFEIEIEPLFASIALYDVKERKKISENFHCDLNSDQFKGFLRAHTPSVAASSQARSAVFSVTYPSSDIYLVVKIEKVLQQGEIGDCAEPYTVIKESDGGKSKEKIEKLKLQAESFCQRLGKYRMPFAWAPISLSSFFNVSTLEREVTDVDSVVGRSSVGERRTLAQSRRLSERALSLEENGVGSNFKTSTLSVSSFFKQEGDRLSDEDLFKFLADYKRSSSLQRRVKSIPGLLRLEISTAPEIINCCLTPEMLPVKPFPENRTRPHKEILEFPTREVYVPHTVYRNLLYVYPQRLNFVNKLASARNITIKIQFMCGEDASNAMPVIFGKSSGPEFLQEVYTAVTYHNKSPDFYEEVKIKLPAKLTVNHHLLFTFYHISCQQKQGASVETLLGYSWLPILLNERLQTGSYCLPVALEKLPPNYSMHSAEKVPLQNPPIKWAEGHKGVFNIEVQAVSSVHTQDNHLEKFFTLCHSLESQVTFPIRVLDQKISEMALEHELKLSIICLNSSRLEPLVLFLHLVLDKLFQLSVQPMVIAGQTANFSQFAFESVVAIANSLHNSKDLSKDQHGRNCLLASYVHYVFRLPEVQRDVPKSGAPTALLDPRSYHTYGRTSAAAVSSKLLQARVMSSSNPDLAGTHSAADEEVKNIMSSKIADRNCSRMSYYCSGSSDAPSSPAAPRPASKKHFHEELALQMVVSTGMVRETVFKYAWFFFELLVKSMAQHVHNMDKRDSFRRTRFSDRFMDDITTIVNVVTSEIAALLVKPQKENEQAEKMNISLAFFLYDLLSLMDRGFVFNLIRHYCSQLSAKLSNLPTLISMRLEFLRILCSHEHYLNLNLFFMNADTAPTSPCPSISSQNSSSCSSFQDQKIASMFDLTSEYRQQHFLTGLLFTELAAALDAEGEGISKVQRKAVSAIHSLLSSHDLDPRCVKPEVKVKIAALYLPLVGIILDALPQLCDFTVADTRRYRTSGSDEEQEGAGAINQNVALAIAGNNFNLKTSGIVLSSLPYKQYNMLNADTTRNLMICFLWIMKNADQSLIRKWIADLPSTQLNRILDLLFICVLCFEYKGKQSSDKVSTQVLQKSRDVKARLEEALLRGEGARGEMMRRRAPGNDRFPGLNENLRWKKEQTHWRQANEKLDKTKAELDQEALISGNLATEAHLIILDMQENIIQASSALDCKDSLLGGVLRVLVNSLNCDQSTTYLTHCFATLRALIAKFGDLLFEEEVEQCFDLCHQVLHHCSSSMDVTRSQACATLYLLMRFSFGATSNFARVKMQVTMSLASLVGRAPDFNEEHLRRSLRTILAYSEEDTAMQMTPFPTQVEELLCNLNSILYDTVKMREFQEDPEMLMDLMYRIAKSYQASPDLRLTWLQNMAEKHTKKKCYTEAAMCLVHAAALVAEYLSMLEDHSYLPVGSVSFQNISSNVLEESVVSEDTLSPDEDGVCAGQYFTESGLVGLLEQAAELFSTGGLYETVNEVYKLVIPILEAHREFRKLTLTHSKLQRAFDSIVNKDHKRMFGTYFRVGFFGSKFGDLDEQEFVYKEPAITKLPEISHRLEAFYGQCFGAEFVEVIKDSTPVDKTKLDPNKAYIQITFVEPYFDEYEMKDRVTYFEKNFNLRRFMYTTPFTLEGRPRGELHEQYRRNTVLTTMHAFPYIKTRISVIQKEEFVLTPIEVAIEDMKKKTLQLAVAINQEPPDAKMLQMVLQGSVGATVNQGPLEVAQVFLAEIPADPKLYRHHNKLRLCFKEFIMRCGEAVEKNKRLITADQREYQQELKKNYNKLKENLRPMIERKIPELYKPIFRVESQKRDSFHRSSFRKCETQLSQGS
inactive: nilotinib -0.007 | [1] -0.023 | dasatinib -0.045 | [2] 0.04 | [3] 0.058 | quisinostat -0.053 | tipifarnib -0.033 | [4] 0.032 | [5] 0.016 | [6] 0

DCP1A (UniProt Q9NPI6)
inactive: nilotinib 0.022 | [1] 0.117 | dasatinib -0.052 | [2] -0.023 | [3] -0.001 | quisinostat -0.042 | tipifarnib 0.039 | [4] 0.008 | [5] -0.041 | [6] -0.03

DDR1 isoform 5 (UniProt Q08345)
inactive: nilotinib 0.036 | [1] 0.013 | dasatinib 0.083 | [2] -0.216 | [3] 0.103 | quisinostat 0.045 | tipifarnib -0.012 | [4] -0.054

CHUK (UniProt O15111)
Chain of UniProt O15111 (O15111 whole entry, looked up): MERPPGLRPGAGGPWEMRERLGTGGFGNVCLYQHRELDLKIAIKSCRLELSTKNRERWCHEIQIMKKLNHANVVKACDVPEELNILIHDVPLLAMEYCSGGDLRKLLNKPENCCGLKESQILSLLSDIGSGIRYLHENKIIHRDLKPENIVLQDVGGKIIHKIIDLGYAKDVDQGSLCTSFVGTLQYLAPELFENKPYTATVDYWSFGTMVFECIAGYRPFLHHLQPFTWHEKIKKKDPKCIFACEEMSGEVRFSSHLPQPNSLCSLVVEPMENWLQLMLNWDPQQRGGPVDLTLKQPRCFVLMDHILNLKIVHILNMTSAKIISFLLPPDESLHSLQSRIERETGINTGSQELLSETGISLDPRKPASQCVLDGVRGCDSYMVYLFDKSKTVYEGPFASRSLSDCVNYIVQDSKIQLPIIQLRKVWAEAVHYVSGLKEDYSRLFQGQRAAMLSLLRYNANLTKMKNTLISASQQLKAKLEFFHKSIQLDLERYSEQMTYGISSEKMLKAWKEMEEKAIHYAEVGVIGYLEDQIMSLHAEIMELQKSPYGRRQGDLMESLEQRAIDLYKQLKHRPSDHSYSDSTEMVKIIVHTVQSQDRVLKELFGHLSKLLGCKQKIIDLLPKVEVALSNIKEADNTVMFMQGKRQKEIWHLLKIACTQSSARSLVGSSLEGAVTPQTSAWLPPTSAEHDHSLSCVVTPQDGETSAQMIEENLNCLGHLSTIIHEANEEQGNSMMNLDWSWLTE
inactive: nilotinib -0.029 | [1] 0.015 | dasatinib -0.091 | [2] 0.035 | [3] 0.059 | quisinostat -0.131 | tipifarnib -0.015 | [4] 0.078 | [5] -0.006 | [6] -0.116

COG3 (UniProt Q96JB2)
inactive: nilotinib -0.02 | [1] -0.023 | dasatinib -0.13 | [2] -0.002 | [3] 0.023 | quisinostat -0.097 | tipifarnib 0.022 | [4] 0.044 | [5] 0.024 | [6] -0.083

CIP2A (UniProt Q8TCG1)
inactive: nilotinib -0.006 | [1] 0.02 | dasatinib -0.107 | [2] 0.024 | [3] 0.054 | quisinostat -0.123 | tipifarnib 0.01 | [4] 0.019 | [5] 0.032 | [6] -0.014

DDB2 (UniProt Q92466)
inactive: nilotinib -0.027 | [1] -0.024 | dasatinib -0.033 | [2] -0.044 | [3] 0.02 | quisinostat 0.028 | tipifarnib 0.026 | [4] 0.021 | [5] 0.006 | [6] -0.003

COPZ1 isoform 4 (UniProt P61923)
inactive: nilotinib 0.012 | [1] 0 | dasatinib 0.015 | [2] 0.088 | [3] 0.023 | quisinostat 0.289 | tipifarnib 0.002 | [4] -0.029 | [5] -0.103 | [6] 0.037

CIB1 (UniProt Q99828)
inactive: nilotinib -0.014 | [1] -0.016 | dasatinib 0.022 | [2] 0.045 | [3] 0.008 | quisinostat 0.004 | tipifarnib 0.002 | [4] -0.011 | [5] 0.041 | [6] 0

DHFR (UniProt P00374)
inactive: nilotinib 0.023 | [1] -0.041 | dasatinib -0.091 | [2] 0.019 | [3] 0.073 | quisinostat -0.009 | tipifarnib -0.012 | [4] 0.039 | [5] -0.129 | [6] -0.04

CINP isoform 3 (UniProt Q9BW66)
Chain of UniProt Q9BW66 (Q9BW66 whole entry, looked up): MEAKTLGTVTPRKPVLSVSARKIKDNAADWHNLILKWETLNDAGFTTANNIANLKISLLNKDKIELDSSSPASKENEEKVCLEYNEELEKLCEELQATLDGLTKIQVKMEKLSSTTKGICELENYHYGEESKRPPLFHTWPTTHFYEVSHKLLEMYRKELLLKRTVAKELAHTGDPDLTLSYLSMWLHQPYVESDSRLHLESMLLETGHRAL
inactive: nilotinib -0.13 | [1] 0.065 | dasatinib -0.073 | [2] 0.19 | [3] 0.024 | quisinostat 0.015 | tipifarnib -0.009 | [4] 0.034 | [5] 0.03

DNM2 isoform 4 (UniProt P50570)
inactive: nilotinib 0.078 | [1] -0.018 | dasatinib -0.095 | [2] -0.03 | [3] 0.162 | quisinostat 0.025 | tipifarnib -0.12 | [4] 0.088 | [5] 0.044 | [6] -0.181
